From PubChem BioAssay AID743291 (Broad Institute, 2014)
Measured potencies and affinities stand elsewhere. The source made the active and inactive calls.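 The calls were made as follows: active = signal drop with fitted half-maximal dose at most twice the top valid dose, active in every repeat; inconclusive = repeats disagree, or flat partial inhibition, or poor fit; inactive = inactive in every repeat, including opposite effects.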

target: Caspase-3 (Homo sapiens) (UniProt P42574); experiment: caspase-3 enzyme inhibitors, selectivity check, dose response, selectivity assay for caspase-6 allosteric inhibitor project, biochemical, fluorescence, cherry-picked samples (AID 743291); details: Recombinant caspase-3, Z-DEVD-R110 cleavage fluorescence; series mostly up to 35 µM
Sequence (P42574 whole entry, looked up): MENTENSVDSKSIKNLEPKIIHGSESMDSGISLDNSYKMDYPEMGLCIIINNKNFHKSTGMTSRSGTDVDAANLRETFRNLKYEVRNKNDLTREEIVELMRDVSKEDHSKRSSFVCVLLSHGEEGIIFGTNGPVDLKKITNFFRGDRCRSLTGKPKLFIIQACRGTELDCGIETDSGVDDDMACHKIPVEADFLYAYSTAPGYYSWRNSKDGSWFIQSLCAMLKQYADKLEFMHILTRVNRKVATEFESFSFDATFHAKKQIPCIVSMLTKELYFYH

outcome, inactive:
COc1ccc([N+](=O)[O-])cc1NC(=O)CCS(=O)(=O)c1ccc(Br)cc1
CN(CC(=O)Nc1c(Cl)cccc1Cl)C(=O)c1cccc(-n2cccc2)c1
Cc1cc(C=O)c(C)n1-c1cc(C(=O)O)cc(C(=O)O)c1
Nc1c(O)cccc1C(=O)O
O=C(COC(=O)c1ccc([N+](=O)[O-])s1)Nc1cccc(S(=O)(=O)NC2=NCCCCC2)c1
CN(CC(=O)Nc1ccccc1Cl)C(=O)COC(=O)c1ccc([N+](=O)[O-])s1
Nc1cc2c(cc1Br)[nH]c(=O)c1ccccc12
CNS(=O)(=O)c1cccc(C(=O)OCC(=O)N2c3ccccc3NC(=O)C2(C)C)c1
COc1cc(NCCCCC(C)N)c2nccc(C)c2c1 (stereo not drawn)
O=C(Nc1ccc(S(=O)(=O)Nc2cnc3ccccc3n2)cc1)c1ccc(Cl)c([N+](=O)[O-])c1
O=C(O)C1CCCCC1C(=O)Nc1cccc(Br)c1 (stereo not drawn)
Nc1ccc(Nc2ccccc2)c(S(=O)(=O)O)c1
CCOC(=O)[C@H](Cc1c[nH]c2ccccc12)NC(=O)CN=[N+]=[N-]
COc1cc(NC(C)CCCNC(C)C)c2ncccc2c1OC (stereo not drawn)
CCCN(C(=O)c1cccc(-n2cccc2)c1)c1c(N)n(Cc2ccccc2)c(=O)[nH]c1=O
C/C(CC(=O)N1CCCC1)=N\NC(=O)c1cc2ccccc2cc1O
O=c1c(O)cccc2cc(O)c(O)c(O)c12
O=c1[nH]c(Nc2ccccc2Cl)cc2ccccc12
Oc1cc2c(cc1O)[C@H]1c3ccc(O)c(O)c3OC[C@@]1(O)C2
COc1ccc(NC(=O)CN(C)C(=O)c2cccc(-n3cccc3)c2)cc1
Cc1[nH]nc(S(=O)CC(=O)O)c1[N+](=O)[O-] (stereo not drawn)
NS(=O)(=O)c1ccc(NC(=O)COC(=O)c2ccc([N+](=O)[O-])s2)cc1
O=C(COC(=O)c1ccc([N+](=O)[O-])s1)Nc1ccc(F)cc1
COc1cc(-c2ccc(Nc3ccccc3C(=O)O)c(OC)c2)ccc1Nc1ccccc1C(=O)O
COc1cc(C)c2c(c1C=O)Oc1c(c(C)c(O)c3c1C(O)OC3=O)OC2=O (stereo not drawn)
O=C1CN(C(=O)COC(=O)c2ccc([N+](=O)[O-])s2)c2ccccc2N1
Cc1ccc(S(=O)c2ccc([N+](=O)[O-])c3nonc23)cc1 (stereo not drawn)
O=P(c1ccccc1)(c1ccccc1)c1cc(S(=O)(=O)O)ccc1O
COc1ccc(C(=O)OCC(=O)Nc2ncc([N+](=O)[O-])s2)cc1OC
Oc1cc(O)cc(C=Cc2ccc(O)c(O)c2)c1
O=C(O)C1Nc2c(Cl)cc(Cl)c(Cl)c2C2C=CCC12 (stereo not drawn)
O=C(COC(=O)c1ccc([N+](=O)[O-])s1)Nc1ccccc1
O=S(=O)(O)c1cc(O)c2cc(Nc3ccccc3)ccc2c1
CCCSC1=N/C(=C\c2ccc([N+](=O)[O-])o2)C(=O)S1
COCCN(C(=O)COC(=O)c1cc2c(s1)CCC2)c1c(N)n(Cc2ccccc2)c(=O)[nH]c1=O
COc1ccc(S(=O)(=O)Nc2cc(Sc3ncn[nH]3)c(O)c3ccccc23)cc1
O=C(O)/C(=C\c1ccc(Cl)c([N+](=O)[O-])c1)c1ccc(S(=O)(=O)N2CCCC2)s1
CCCCN(C(=O)c1cccc(-n2cccc2)c1)c1c(N)n(CCC)c(=O)[nH]c1=O
